Activity change, negative = inhibition data for 40 compounds are collected here from PubChem BioAssay (NCATS).

Molecules are shown by their SMILES. Results filed as inconclusive are left out. Unmarked numbers belong to inactive results. Calls come from the whole dose curve; as a rule, active = well fitted curve in either direction with a large enough effect (not every such curve was filed as active); inconclusive = small, poorly fitted or top-dose-only effect, or another doubt; inactive = flat fitted curve, though single readings scatter.
% is set by controls: 0 for no effect and ±100 for the full control effect.

A short description of the first assay: AP1 Signaling Pathway (AID 357).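 Note: ME-180 reporter cells stimulated with EGF at its EC50 level.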 Particulars: ME-180 (cervical carcinoma) AP-1-bla reporter, EGF-induced, beta-lactamase ratio, 5 h; at 17.2 µM (top of the series) unless noted. The method, boiled down:
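Beta-lactamase reporter under AP-1 response element, ME-180 background. Stimulus: EC50 EGF. Compound exposure 5 h, 37 °C. Detection: CCF4, 2.5 h RT, 460/530 nm. Values: AC50 from titration.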
On to `COc1ccc(OC)c(C2C(C#N)=C(N)Oc3cc(C)[nH]c(=O)c32)c1` (stereo not given), for which the activity change, negative = inhibition was -7.62%.
For the compound `Cc1nn(CC(=O)N2CCOCC2)c(=O)c2ccccc12`, the activity change, negative = inhibition was 10.7%.
Still for that read-out and setting: with `Cc1c(NC(=O)C(CC(=O)O)NCc2ccco2)c(=O)n(-c2ccccc2)n1C` (stereo not given) the figure was -3.94%; with `COc1cc(/C=N/n2c(C)nnc2C)cc(OC)c1OC`, -12.3%; with `CC1(C)Cc2nc(N)c(C(=O)NCCO)cc2CO1`, 8.22%.
For the compound `Cn1cccc1/C=N/n1cnnc1`, the activity change, negative = inhibition was -2.1%.
Consider `COC(=O)COn1c(SCC(=O)OC)nc2ccccc2c1=O`, for which the activity change, negative = inhibition is 2.38%.
For `Cc1ccc(C2CC(C(F)(F)F)n3ncc(C(N)=O)c3N2)cc1` (stereo not given), the activity change, negative = inhibition is -3.17%.
With `Cc1nc2c(c(=O)n1CC1CCCO1)c1nc3ccccc3nc1n2CCC(C)C` (stereo not given), the activity change, negative = inhibition is 6.32%.
On to `CCOc1ccc(NC(=O)c2nn(C)cc2Br)cc1`, for which the activity change, negative = inhibition was 1.01%.
In the case of `COc1cccc(OC)c1C(=O)N1CCN(S(=O)(=O)c2ccc(C)cc2)CC1`, the activity change, negative = inhibition is -12.3%.
With `CC(C)=CCC(C)(C)CNC(=O)NC1CCCCC1`, the activity change, negative = inhibition was -8.2%.
For `O=C(O)CCSc1ccc2ccccc2n1`, the activity change, negative = inhibition is 14.9%.
`N#CC1(c2ccccc2)CCC(=NO)CC1` (stereo not given): the activity change, negative = inhibition is -5.72%.
For `Cc1ccc2[nH]c3c(c2c1)CN(C(=O)CN1CC(C)OC(C)C1)CC3` (stereo not given), the activity change, negative = inhibition was -2.87%.
On the same count and under the same terms, with `CCOc1ccc(Br)cc1CC(=O)O` the figure was 8.45%; with `Nc1nnnn1N=C1CCCCC1`, -7.36%; with `Cn1c(=O)c2c(nc(NCc3ccc4c(c3)OCO4)n2Cc2ccc(F)cc2)n(C)c1=O`, -26%.
For the compound `CC1(C)Cc2[nH]c(=S)c(C#N)cc2CO1`, the activity change, negative = inhibition was 8.31%.
Same read-out and setting: under `S=c1nc(-c2ccccc2)[nH]n1-c1ccccc1` stands 21.6%.
For `CCc1nnc(NC(=O)c2c(O)c3c([nH]c2=O)CCCC3)s1`, the activity change, negative = inhibition was -9.97%.
In the case of `O=C(O)c1ccnc(C(=O)O)c1`, the activity change, negative = inhibition is 8.01%.
In the case of `CC(=O)OCc1c(COC(C)=O)[n+](=O)c2ccccc2n1[O-]`, the activity change, negative = inhibition was 8.53%.
Take `Cn1nccc1C(=O)Nc1ccccc1C(=O)O`: the activity change, negative = inhibition is -2.42%.
Take `Cc1ccc2c(c1)C(CCN)C(=O)N2Cc1ccccc1` (stereo not given): the activity change, negative = inhibition is 19.6%.
The same measure, in the same setting: with `CN(C)c1ccc(C=NCCC2(O)CCOC(C)(C)C2)cc1` (stereo not given) the figure was 0.733%.
Still for that read-out and setting: under `CC1(C)CC(=O)C(CCCN2C(=O)c3ccccc3C2=O)C(=O)C1` stands 8.1%; under `COc1cccc(C(=O)N2CCN(S(=O)(=O)Cc3ccccc3)CC2)c1OC`, 8.1%.
As to `CCOC(=O)c1cc(CC)sc1NC(=O)C1CC1`, the activity change, negative = inhibition is -23.9%.
Same read-out and setting: with `Cc1ccc(Cn2ncc3c(N4CCOCC4)ncnc32)cc1` the figure was -2.95%.
As to `N#C/C(C(=O)NCc1ccccc1)=C1\SC(CCO)C(=O)N1c1ccccc1` (stereo not given), the activity change, negative = inhibition was -9.75%.
On to `COCCOC(=O)c1c(C)nc(SCC(=O)Nc2ccc(C)cc2)c(C#N)c1-c1ccco1`, for which the activity change, negative = inhibition was -27.8%.
On to `c1ccc(OCc2nn3c(-c4ccco4)nnc3s2)cc1`, for which the activity change, negative = inhibition was 27.2%.
On to `CCc1ccc(NC(=O)CSC2=C(C#N)C(c3ccco3)C3=C(CCCC3=O)N2)cc1` (stereo not given), for which the activity change, negative = inhibition is -12.8%.
As to `CCCc1cc(=O)oc2c(CN3CCCC3)c(O)ccc12`, the activity change, negative = inhibition was -13.6%.
As to `COc1ccc2[nH]c(C)c(C(=O)CN3CCOCC3)c2c1`, the activity change, negative = inhibition is 12.7%.
As to `Clc1ccc2[nH]c3c(NCCCN4CCOCC4)ncnc3c2c1`, the activity change, negative = inhibition is 17%.
Consider `COc1ccc(-c2ncncc2-c2csc(C)n2)c(O)c1`, for which the activity change, negative = inhibition was 2.87%.
Still for that read-out and setting: with `O=C(Nc1ccc(Cl)cn1)C1CCCN1S(=O)(=O)c1ccccc1` (stereo not given) the figure was -9.31%; with `N/C(CCCN1CCCCC1)=N/O`, 14.3%.

A further assay in a line: NFAT Signaling Pathway (AID 444).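 Note: carbachol stimulus at about its EC50 of 1 µM final.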 Particulars: Jurkat NFAT-bla M1, carbachol, beta-lactamase ratio, 5 h; at 17.2 µM (top of the series) unless noted. The method, boiled down: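 Read-out: CCF4 FRET ratio (460 nm/530 nm) after 1 h RT dye loading, used for %activity and AC50 from titration series. Cells: Jurkat NFAT-β-lactamase/M1 line, treated with compound plus 1 uM carbachol for 5 h, 37 °C.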
Turning to `COc1ccc(OC)c(C2C(C#N)=C(N)Oc3cc(C)[nH]c(=O)c32)c1` (stereo not given), the activity change, negative = inhibition is -4.06%.
On to `Cc1nn(CC(=O)N2CCOCC2)c(=O)c2ccccc12`, for which the activity change, negative = inhibition was 8.23%.
On to `Cc1c(NC(=O)C(CC(=O)O)NCc2ccco2)c(=O)n(-c2ccccc2)n1C` (stereo not given), for which the activity change, negative = inhibition is 5.18%.
Turning to `COc1cc(/C=N/n2c(C)nnc2C)cc(OC)c1OC`, the activity change, negative = inhibition is 10.5%.
On to `CC1(C)Cc2nc(N)c(C(=O)NCCO)cc2CO1`, for which the activity change, negative = inhibition is 3.25%.
For `Cn1cccc1/C=N/n1cnnc1`, the activity change, negative = inhibition was -1.22%.
With `COC(=O)COn1c(SCC(=O)OC)nc2ccccc2c1=O`, the activity change, negative = inhibition is 3.27%.
On the same count and under the same terms, with `Cc1ccc(C2CC(C(F)(F)F)n3ncc(C(N)=O)c3N2)cc1` (stereo not given) the figure was 2.37%; with `Cc1nc2c(c(=O)n1CC1CCCO1)c1nc3ccccc3nc1n2CCC(C)C` (stereo not given), -6.4%.
Take `CCOc1ccc(NC(=O)c2nn(C)cc2Br)cc1`: the activity change, negative = inhibition is 4.54%.
On to `COc1cccc(OC)c1C(=O)N1CCN(S(=O)(=O)c2ccc(C)cc2)CC1`, for which the activity change, negative = inhibition was -1.17%.
In the case of `CC(C)=CCC(C)(C)CNC(=O)NC1CCCCC1`, the activity change, negative = inhibition is 19%.
As for `O=C(O)CCSc1ccc2ccccc2n1`, the activity change, negative = inhibition is 11.5%.
Take `N#CC1(c2ccccc2)CCC(=NO)CC1` (stereo not given): the activity change, negative = inhibition is 8.2%.
As to `Cc1ccc2[nH]c3c(c2c1)CN(C(=O)CN1CC(C)OC(C)C1)CC3` (stereo not given), the activity change, negative = inhibition is -2.75%.
Take `CCOc1ccc(Br)cc1CC(=O)O`: the activity change, negative = inhibition was -5.28%.
Same read-out and setting: under `Nc1nnnn1N=C1CCCCC1` stands 0.933%.
In the case of `Cn1c(=O)c2c(nc(NCc3ccc4c(c3)OCO4)n2Cc2ccc(F)cc2)n(C)c1=O`, the activity change, negative = inhibition is -10.4%.
Still for that read-out and setting: with `CC1(C)Cc2[nH]c(=S)c(C#N)cc2CO1` the figure was -8.3%; with `S=c1nc(-c2ccccc2)[nH]n1-c1ccccc1`, 5.29%; with `CCc1nnc(NC(=O)c2c(O)c3c([nH]c2=O)CCCC3)s1`, 15.9%.
The same measure, in the same setting: with `O=C(O)c1ccnc(C(=O)O)c1` the figure was 0.361%; with `CC(=O)OCc1c(COC(C)=O)[n+](=O)c2ccccc2n1[O-]`, -3.2%; with `Cn1nccc1C(=O)Nc1ccccc1C(=O)O`, 5.13%.
Same read-out and setting: under `Cc1ccc2c(c1)C(CCN)C(=O)N2Cc1ccccc1` (stereo not given) stands -9.23%.
`CN(C)c1ccc(C=NCCC2(O)CCOC(C)(C)C2)cc1` (stereo not given): the activity change, negative = inhibition is 4.94%.
On to `CC1(C)CC(=O)C(CCCN2C(=O)c3ccccc3C2=O)C(=O)C1`, for which the activity change, negative = inhibition was 2.72%.
In the case of `COc1cccc(C(=O)N2CCN(S(=O)(=O)Cc3ccccc3)CC2)c1OC`, the activity change, negative = inhibition was 18.1%.
In the case of `CCOC(=O)c1cc(CC)sc1NC(=O)C1CC1`, the activity change, negative = inhibition is 12.8%.
Still for that read-out and setting: under `Cc1ccc(Cn2ncc3c(N4CCOCC4)ncnc32)cc1` stands 19.3%; under `N#C/C(C(=O)NCc1ccccc1)=C1\SC(CCO)C(=O)N1c1ccccc1` (stereo not given), 10.3%.
`COCCOC(=O)c1c(C)nc(SCC(=O)Nc2ccc(C)cc2)c(C#N)c1-c1ccco1`: the activity change, negative = inhibition is -11.8%.
`c1ccc(OCc2nn3c(-c4ccco4)nnc3s2)cc1`: the activity change, negative = inhibition was 1.21%.
Turning to `CCc1ccc(NC(=O)CSC2=C(C#N)C(c3ccco3)C3=C(CCCC3=O)N2)cc1` (stereo not given), the activity change, negative = inhibition is -17.6%.
With `CCCc1cc(=O)oc2c(CN3CCCC3)c(O)ccc12`, the activity change, negative = inhibition is 8.87%.
Same read-out and setting: under `COc1ccc2[nH]c(C)c(C(=O)CN3CCOCC3)c2c1` stands -9.22%; under `Clc1ccc2[nH]c3c(NCCCN4CCOCC4)ncnc3c2c1`, -2.05%; under `COc1ccc(-c2ncncc2-c2csc(C)n2)c(O)c1`, -5.52%.
With `O=C(Nc1ccc(Cl)cn1)C1CCCN1S(=O)(=O)c1ccccc1` (stereo not given), the activity change, negative = inhibition was -4.11%.
As for `N/C(CCCN1CCCCC1)=N/O`, the activity change, negative = inhibition was -3.1%.
